Data taken from PubChem BioAssay (Tox21).
Records with an inconclusive call do not appear. A call without a number means that no potency is given here. Activity calls are given as the source filed them. Unless noted, calls come from the whole dose curve; as a rule, active = well fitted curve in the direction sought with a large enough effect in the repeat runs; inconclusive = weak or mixed curves; inactive = no such curve, though single readings can be large; an effect the other way counts as inactive or inconclusive.

What was measured:
[1] = qHTS assay to identify small molecule agonists of the peroxisome proliferator-activated receptor delta (PPARd) signaling pathway - cell viability counter screen (AID 743211); note: nearly all actives have a fitted effect of over 55% in size; note: potency is the fitted concentration of half-maximal effect
Method in brief: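 PPARd-bla HEK293H cells (3000/well) were pre-incubated 5 h at 37 C, then exposed to compound for 17 h at 37 C. After 2 h with LiveBLAzer substrate, CellTiter-Glo was added to the same wells; luminescence read after 30 min at room temperature.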

[2] = target: Peroxisome proliferator-activated receptor delta (Homo sapiens) (UniProt Q03181); assay: qHTS assay to identify small molecule agonists of the peroxisome proliferator-activated receptor delta (PPARd) signaling pathway (AID 743212; calls by dose curve)
Chain of Peroxisome proliferator-activated receptor delta (Homo sapiens) (Q03181 whole entry, looked up): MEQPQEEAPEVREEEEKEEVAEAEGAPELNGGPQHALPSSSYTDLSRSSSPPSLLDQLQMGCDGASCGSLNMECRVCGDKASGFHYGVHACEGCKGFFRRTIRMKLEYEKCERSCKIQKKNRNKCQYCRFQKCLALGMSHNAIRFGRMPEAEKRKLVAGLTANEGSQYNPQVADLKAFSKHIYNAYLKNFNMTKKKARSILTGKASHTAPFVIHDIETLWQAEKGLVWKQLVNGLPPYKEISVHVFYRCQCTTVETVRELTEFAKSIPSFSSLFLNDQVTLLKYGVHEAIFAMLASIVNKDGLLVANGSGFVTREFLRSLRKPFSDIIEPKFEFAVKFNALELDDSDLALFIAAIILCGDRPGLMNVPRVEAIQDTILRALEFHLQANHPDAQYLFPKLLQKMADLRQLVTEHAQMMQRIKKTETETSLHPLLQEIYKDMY
Method in brief: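 GeneBLAzer UAS-bla HEK293H cells carrying a PPARδ construct were exposed to compounds at 37 °C. Beta-lactamase activity was read by FRET fluorescence after 2 h at room temperature with LiveBLAzer B/G substrate.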

[3] = qHTS assay to identify small molecule agonists of the farnesoid-X-receptor (FXR) signaling pathway - cell viability counter screen (AID 743218); note: nearly all actives have a fitted effect of over 45% in size; note: potency is the fitted concentration of half-maximal effect
Method in brief: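 After 16 h at 37 C with test compounds, FXR-bla HEK 293T cells were given LiveBLAzer B/G substrate for 2 h at RT and then CellTiter-Glo; luminescence was taken after 30 min.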

[4] = qHTS assay to identify small molecule antagonists of the farnesoid-X-receptor (FXR) signaling pathway - cell viability counter screen (AID 743221; active = well fitted cell-killing curve with a large enough effect in the repeat runs, not every such curve was filed as active; note: nearly all actives have a fitted effect of over 50% in size)
Method in brief: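 GeneBLAzer FXR-UAS-bla HEK 293T cells, compound plus chenodeoxycholic acid (50 uM final), 16 h at 37 C. CellTiter-Glo added to the same wells after the beta-lactamase read; luminescence read after 30 min at room temperature as viability.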

[5] = qHTS assay to identify small molecule antagonists of the peroxisome proliferator-activated receptor delta (PPARd) signaling pathway - cell viability counter screen (AID 743213); note: nearly all actives have a fitted effect of over 50% in size
Method in brief: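 Cytotoxicity counter screen: CellTiter-Glo luminescence read 30 min after addition, in the same wells as the reporter assay. There, PPARd UAS-bla HEK293H cells (3000/well) were treated 17 h at 37 C with compound and 300 nM L165041.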

[6] = target: Peroxisome proliferator-activated receptor delta (Homo sapiens) (UniProt Q03181); assay: qHTS assay to identify small molecule antagonists of the peroxisome proliferator-activated receptor delta (PPARd) signaling pathway (AID 743215; active = well fitted inhibition curve with a large enough effect in the signal ratio in the repeat runs, not every such curve was filed as active; the % refers to the signal ratio;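 note: cells stimulated with agonist L165041 at 300 nM final during compound exposure; series mostly up to about 62 µM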)
Method in brief: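 With L165041 present at 300 nM final, compounds were incubated 17 h at 37 C on PPARd UAS-bla HEK293H cells. A FRET-based beta-lactamase substrate was then applied for 2 h at room temperature and fluorescence intensity recorded.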

[7] = target: Bile acid receptor (Homo sapiens) (UniProt Q96RI1); assay: qHTS assay to identify small molecule antagonists of the farnesoid-X-receptor (FXR) signaling pathway (AID 743217; active = well fitted inhibition curve with a large enough effect in the signal ratio in the repeat runs, not every such curve was filed as active; the % refers to the signal ratio)
Chain of Bile acid receptor (Homo sapiens) (Q96RI1 whole entry, looked up): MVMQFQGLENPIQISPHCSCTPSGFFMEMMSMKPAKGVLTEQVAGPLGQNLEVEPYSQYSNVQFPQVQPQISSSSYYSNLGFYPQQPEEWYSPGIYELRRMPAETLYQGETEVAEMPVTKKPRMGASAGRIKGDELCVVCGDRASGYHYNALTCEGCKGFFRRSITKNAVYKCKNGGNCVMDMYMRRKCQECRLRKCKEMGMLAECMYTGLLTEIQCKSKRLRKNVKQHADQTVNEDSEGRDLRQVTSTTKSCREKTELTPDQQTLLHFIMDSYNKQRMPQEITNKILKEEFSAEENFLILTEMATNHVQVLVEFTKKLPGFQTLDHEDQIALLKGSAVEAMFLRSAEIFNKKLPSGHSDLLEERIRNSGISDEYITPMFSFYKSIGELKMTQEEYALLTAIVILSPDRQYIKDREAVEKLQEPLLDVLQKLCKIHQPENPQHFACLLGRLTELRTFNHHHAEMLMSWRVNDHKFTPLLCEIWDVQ
Method in brief: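 In this cell-based antagonist screen, inhibition of CDCA-driven (50 uM final) UAS-beta-lactamase expression in HEK 293T cells was measured by FRET fluorescence following 16 h compound exposure at 37 °C.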

[8] = target: Bile acid receptor (Homo sapiens) (UniProt Q96RI1); assay: qHTS assay to identify small molecule agonists of the farnesoid-X-receptor (FXR) signaling pathway (AID 743220; active = well fitted activation curve with a large enough effect in the signal ratio in the repeat runs, not every such curve was filed as active; the % refers to the signal ratio)
Method in brief: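 Beta-lactamase reporter under UAS control in GeneBLAzer FXR HEK 293T cells (5000/well) measured with LiveBLAzer FRET substrate after 2 h at room temperature. Compound exposure lasted 16 h at 37C.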

[9] = target: Vitamin D3 receptor (Homo sapiens) (UniProt P11473); assay: qHTS assay to identify small molecule agonists of the vitamin D receptor (VDR) signaling pathway (AID 743222; calls by dose curve)
Chain of Vitamin D3 receptor (Homo sapiens) (P11473 whole entry, looked up): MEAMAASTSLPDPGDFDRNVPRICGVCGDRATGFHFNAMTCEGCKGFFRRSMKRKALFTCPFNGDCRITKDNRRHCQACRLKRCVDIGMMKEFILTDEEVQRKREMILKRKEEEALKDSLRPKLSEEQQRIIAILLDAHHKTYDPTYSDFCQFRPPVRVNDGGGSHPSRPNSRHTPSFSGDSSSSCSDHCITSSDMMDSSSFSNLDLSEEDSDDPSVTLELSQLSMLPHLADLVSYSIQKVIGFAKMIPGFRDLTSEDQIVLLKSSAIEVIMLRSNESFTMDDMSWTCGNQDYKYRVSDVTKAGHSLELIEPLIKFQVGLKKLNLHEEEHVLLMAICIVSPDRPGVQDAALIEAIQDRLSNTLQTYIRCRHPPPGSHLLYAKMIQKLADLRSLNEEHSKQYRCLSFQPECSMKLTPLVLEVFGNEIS
Method in brief: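 VDR-bla cells were seeded, left 4 h, treated with compounds in DMSO for 16 h, incubated 2 h at RT with B/G FRET substrate, and read for fluorescence.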

[10] = target: Vitamin D3 receptor (Homo sapiens) (UniProt P11473); assay: qHTS assay to identify small molecule antagonists of the vitamin D receptor (VDR) signaling pathway (AID 743223; active = well fitted inhibition curve with a large enough effect in the signal ratio in the repeat runs, not every such curve was filed as active; the % refers to the signal ratio)
Method in brief: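 VDR-bla cells were treated with compound plus 3 nM final 1alpha,25-dihydroxyvitamin D3 for 16 h at 37C. Beta-lactamase reporter read by B/G FRET substrate fluorescence after 2 h at room temperature. qHTS format.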

Row | SMILES | Potency [1] | outcome [2] | Potency [3] | Potency [4] | Potency [5] | Potency [6] | Potency [7] | outcome [8] | outcome [9] | outcome [10]
1 | CN1C(=O)C(O)N=C(c2ccccc2)c2cc(Cl)ccc21 (stereo not given) | inactive | inactive | inactive | inactive |  |  |  |  |  | 
2 | C=CC(=O)OCCCCO | inactive |  | inactive | inactive | inactive | inactive | inactive | inactive |  | 
3 | CCOP(=O)(OCC)Oc1ccc([N+](=O)[O-])cc1 | inactive | inactive | inactive | inactive |  | inactive |  | inactive | inactive | inactive
4 | O=NN1CCNCC1 | inactive | inactive |  | inactive | inactive |  |  |  | inactive | 
5 | N#CCC#N | inactive |  | inactive | inactive | inactive | inactive |  |  | inactive | 
6 | C[C@H]1CNCCc2ccc(Cl)cc21 | inactive | inactive | inactive | inactive |  | inactive | inactive | inactive | inactive | inactive
7 | Cn1cc[n+](C)c1 (tested in a mixture with another compound) | inactive | inactive | inactive | inactive |  |  | inactive | inactive |  | 
8 | CN1[C@@H]2CC[C@H]1CC(OC(=O)c1cc(Cl)cc(Cl)c1)C2 (stereo not given in full) | inactive | inactive |  |  |  | inactive |  |  |  | 
9 | CC1CC(CC2CCC(N)C(C)C2)CCC1N (stereo not given) | inactive | inactive |  |  |  | inactive |  |  | inactive | 
10 | CCC(Cl)CCl (stereo not given) | inactive | inactive |  | inactive |  | inactive |  |  | inactive | inactive
11 | CNC(C)Cc1ccccc1OC (stereo not given) | inactive | inactive |  | inactive | inactive |  |  |  | inactive | inactive
12 | CCCCOC(=O)c1ccccc1C(=O)OCc1ccccc1 | inactive | inactive |  | inactive |  |  |  |  |  | 
13 | O=[N+]([O-])c1cc(C(F)(F)F)cc([N+](=O)[O-])c1Cl | inactive |  |  |  | inactive | inactive | inactive | inactive | inactive | 
14 | Nc1nc(=S)[nH][nH]1 | inactive | inactive | inactive | inactive |  | inactive |  |  | inactive | inactive
15 | Cc1ccc(N)cc1C | inactive | inactive | inactive | inactive |  | inactive |  | inactive | inactive | 
16 | O=C(O)COc1ccc(Cl)cc1 | inactive | inactive | inactive |  | inactive |  |  |  | inactive | 

Row | SMILES | Potency [1] | outcome [2] | Potency [3] | Potency [4] | Potency [5] | Potency [6] | Potency [7] | outcome [8] | outcome [9] | outcome [10]
17 | CCCCc1c(C)nc(NCC)nc1OS(=O)(=O)N(C)C | inactive | inactive |  |  | inactive |  |  |  | inactive | inactive
18 | CCOP(=S)(Oc1ccc([N+](=O)[O-])cc1)c1ccccc1 (stereo not given) | inactive | inactive |  | inactive | inactive |  |  |  | inactive | 
19 | CCOP(=O)(OCC)O/C(=C/Cl)c1ccc(Cl)cc1Cl | inactive | inactive | inactive |  | inactive |  |  |  | inactive | inactive
20 | Clc1cccc2ccccc12 | inactive | inactive |  | inactive | inactive |  |  |  | inactive | 
21 | CCn1cc[n+](C)c1 | inactive |  |  |  | inactive |  |  |  |  | 
22 | CO[C@@H]1[C@H](OC(=O)NC(=O)CCl)CC[C@]2(CO2)[C@H]1[C@@]1(C)O[C@@H]1CC=C(C)C | inactive |  | 0.0021 µM (active) | inactive |  | inactive |  |  |  | 
23 | CC1(C)[C@H](C=C(Cl)Cl)[C@@H]1C(=O)O[C@@H](C#N)c1cccc(Oc2ccccc2)c1 | inactive |  |  | inactive | inactive |  |  |  | inactive | 
24 | Cc1c(F)c(F)c(COC(=O)C2C(/C=C(\Cl)C(F)(F)F)C2(C)C)c(F)c1F (stereo not given) | inactive |  | inactive | inactive |  | inactive |  | inactive | inactive | inactive
25 | C[C@@H]1CC[C@H]2[C@@H](C)C(=O)O[C@@H]3O[C@@]4(C)CC[C@@H]1[C@]32OO4 | inactive |  |  | inactive | inactive |  | inactive | inactive | inactive | 
26 | O=C1CN=C(c2ccccc2)c2cc(Cl)ccc2N1CC1CC1 | inactive |  |  | inactive | inactive |  |  |  | inactive | 
27 | C=CCOC(C)=O | inactive |  |  | inactive | inactive |  | inactive | inactive | inactive | inactive
28 | CCCCC(O)(Cn1cncn1)c1ccc(Cl)cc1Cl (stereo not given) | 54.9 µM (active) |  | inactive |  |  |  |  | inactive |  | 
29 | CCOP(=O)(OCC)SCCSCC | inactive |  | inactive | inactive | inactive |  |  |  | inactive | 
30 | O=C(NCc1cccnc1)Nc1ccc([N+](=O)[O-])cc1 | inactive |  |  | inactive | inactive |  |  |  |  | 
31 | C=CCN1CC[C@]23c4c5ccc(O)c4O[C@H]2C(=O)CC[C@@]3(O)[C@H]1C5 | inactive |  | inactive | inactive | inactive |  | inactive | inactive | inactive | 
